According to PubChem BioAssay (NCI):
This is part of a sample that, as a whole, favours compounds with a hit. Of some 83,000 tested, about 20% had one in any assay.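 Testing used 96-well plates and a 48-hour single-concentration exposure. Example: -40 means 40% of the starting cells died.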 Unmarked numbers belong to inactive results. Active and inactive are the calls of the source. How the source made its calls: active means growth percent below 10; inactive means the rest.

These molecules were tested on HL-60(TB) leukemia (assay: NCI-60 one-dose screen, 48 h (100 = growth as untreated, 0 = no growth, -100 = all killed)). Conditions: 10 µM unless noted.

Row | SMILES | growth
1 | Cc1ccc(OCCOCCOCCOCCOCCOc2ccc(C)n(O)c2=S)c(=S)n1O | -16.5% (active)
2 | Cc1cc(Nc2ccc(OCc3ccccc3)cc2)nc2cc(O)ccc12 | -44.4% (active)
3 | O=C1/C(=C(/c2ccccc2)N2CCOCC2)Cc2ccccc21 | 27.5%
4 | NS(=O)(=O)c1ccc(-n2ncc3c(SCc4ccccc4)ncnc32)cc1 | 88.1%
5 | CCCCCN1C=C/C(=C\C(=O)N(C)c2ccc(Oc3ccccc3)cc2)c2ccccc21 | 66.9%
6 | Nc1nc(N)c2cc(S(=O)(=O)c3cccc(C(F)(F)F)c3)ccc2n1 | 30.9%
7 | COc1cc(C(=O)/C=C/c2c(-c3cccs3)nc3sc(C)cn23)cc(OC)c1OC | -18.4% (active)
8 | CSc1nc(-c2ccc(O)cc2O)c2c(=O)[nH]c(Nc3ccc(S(=O)(=O)Nc4nc(C)cc(C)n4)cc3)nc2n1 | 114%
9 | NC(=O)[C@@H]1Cc2ccccc2CN1C(=O)c1ccc2c(c1)Cc1ccccc1-2 | 72.2%
10 | CC(C)=CCC[C@](C)(O)[C@H]1CC[C@]2(C)[C@@H]1CC[C@@H]1[C@@]3(C)C/C(=C/c4cccc([N+](=O)[O-])c4)C(=O)C(C)(C)[C@@H]3CC[C@]12C | 68.4%
11 | Clc1ncnc2scc(C3COc4ccccc4O3)c12 (centres undefined) | 102%
12 | COc1ccc(-c2nnc(SCC(=O)NC3=NN=C(c4ccccc4)CS3)o2)cc1 | 90.9%
13 | CC1CCN(CCCCCOc2ccc3oc4ccccc4c(=O)c3c2)CC1 | 44.6%
14 | CC(=O)NC1=C(C#N)C(c2ccccc2Cl)c2c(ccc3ccccc23)O1 (centres undefined) | 29.7%
